Bioassay records (PubChem BioAssay)
IL1B cytotox – cytotoxicity in IL-1B stimulated HUVEC, primary screen, cytotoxicity control for IL-1B NFkB translocation project, imaging, Hoechst nuclear count, IL-1B stimulus; HUVEC cell count loss; cell count reduction, % at 2 µM; hit rate 0.41% among 94,000;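 active = cell count reduction more than 3 SD above the screen-wide mean, cut at about 70% in these data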;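 also: normalized per plate to untreated control cells as the no-loss baseline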
IL1B NFkB pot – enhancers of NFkB p65 translocation in HUVEC – imaging, IL-1B stimulus, high-content imaging, primary screen | activation, % at 2 µM | AID 819, 2007 | HUVEC IL-1B NFkB p65 nuclear translocation imaging | hit rate 0.3% among 94,000;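 active = activation above 40%, about the mean plus 3 SD, also judged a hit on visual image review; inconclusive = activation above 40% but not a hit on visual review; inactive = activation not above 40% and no visual hit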;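 also: percent activation is computed from the nuclear over cytoplasmic p65 intensity ratio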
IL1B NFkB inh – inhibitors of IL-1B driven NFkB p65 nuclear import, primary screen, imaging, HUVEC, IL-1B stimulus, high-content imaging; inhibition, % at 2 µM; hit rate 0.43% among 94,000; HUVEC IL-1B NFkB p65 nuclear translocation imaging; AID 796, 2007;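 active = inhibition above about 30% together with a positive call from visual inspection of the well image, limit read from the data; inconclusive = inhibition above a set limit but visual check negative; inactive = inhibition not above a set limit, visual check negative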;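 also: nuclear over cytoplasmic p65 intensity ratio measured by imaging; 0% = IL-1B stimulated DMSO wells and 100% = unstimulated DMSO wells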
E-sel TNF inh – E-selectin induction blockers in HUVEC – imaging, immunofluorescence, high content, primary screen. HUVEC TNFa-induced E-selectin immunofluorescence. hit rate 0.71% among 120,000. inhibition, % at 2 µM;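 active = inhibition above the batch mean plus 3 SD, and confirmed as a hit on visual image review, cut at about 43% in these data; inconclusive = passes the inhibition cutoff but fails visual image review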;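 also: 0% = TNF-stimulated DMSO wells and 100% = unstimulated control wells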
TNFa cytotox – cytotoxicity in TNFa-stimulated HUVEC, primary screen, cytotoxicity control for VCAM1 expression modulator project, imaging, Hoechst nuclei count; HUVEC TNFalpha-stimulated, Hoechst cell count; cell count reduction, % at 2 µM; hit rate 0.17% among 93,000; AID 848, 2007;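 active = cell count reduction exceeding the screen mean by over 5 SD, scaled to untreated wells per plate, cut at about 78% in these data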;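 also: cells counted after 24 h of TNF alpha exposure following the 1 h pretreatment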
VCAM1 TNFa inh – inhibitors of TNFa-induced VCAM1 expression, primary screen, imaging, HUVEC, TNFa stimulus, immunofluorescence; HUVEC TNFa-induced VCAM-1 immunofluorescence, high-content imaging; inhibition, % at 2 µM; hit rate 0.48% among 95,000;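 active = inhibition above the batch mean plus 3 SD, with images confirmed as a hit by eye, cut at about 37% in these data; inconclusive = inhibition above that limit but hit not confirmed in images; inactive = inhibition not above that limit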;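 also: 0% = TNF-stimulated DMSO wells and 100% = unstimulated control wells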
* marks the source's active call; other numbers are inactive results; ? = inconclusive; nt = no result given. An excerpt weighted towards active compounds, which were near 1.7% of everything screened.

SMILES | IL1B cytotox | IL1B NFkB pot | IL1B NFkB inh | E-sel TNF inh | TNFa cytotox | VCAM1 TNFa inh
Cc1ccc(OCC(=O)N2c3ccccc3CC2C)c([N+](=O)[O-])n1 (stereo unspecified) | nt | nt | nt | 19 | nt | nt
O=C(c1ccc(Br)o1)N1CCN(c2ccc3nnc(-c4ccc(F)cc4)n3n2)CC1 | 13 | 6 | -6 | nt | -1 | 3
CC[C@H](C)[C@H](NC(N)=O)C(=O)NCCc1ccc(Cl)cc1Cl | nt | nt | nt | 0 | nt | nt
Cc1ccc2c(c1)C(c1ccc(F)cc1)N(C(=O)c1cc3ccccc3oc1=O)CC(=O)N2 (stereo unspecified) | nt | nt | nt | 95* | nt | nt
Cn1nc(C(=O)NCC2CCCO2)c2ccccc2c1=O (stereo unspecified) | 3 | 16 | -16 | 6 | 84* | 95*
COc1ccc(C(C(=O)NC(C)(C)C)N(C(=O)CNC(=O)c2cccs2)c2ccc(C)cc2)cc1OC (stereo unspecified) | -14 | 3 | -3 | 3 | -14 | 18
COc1ccc(NC(=O)c2cc3c(Cl)nc4ccccc4c3s2)c(OC)c1 | nt | nt | nt | 63* | nt | nt
CC1CN(Cc2cc(=O)[nH]c(C3CC3)n2)CC(C)O1 (stereo unspecified) | 2 | -4 | 4 | -8 | 6 | 4
COc1ccc(S(=O)(=O)Nc2cc3c(C(C)=O)c(C)oc3c3ccccc23)cc1 | 40 | 9 | -9 | 29 | 41 | 80*
CCNC(=O)CN(CCc1ccccc1)S(=O)(=O)c1ccc(OC)cc1 | 6 | -6 | 6 | 13 | -14 | 7
O=C1C=C(c2ccccc2)C(O)(c2ccccc2)C1 (stereo unspecified) | -7 | 11 | -11 | 61* | -24 | -1
CC(NCc1ccc2c(c1)OCO2)C(=O)NC1CCCc2ccccc21 (stereo unspecified) | -8 | -10 | 10 | 1 | 95* | nt
CN1CCC(N(C)C(=S)NC(=O)C23CC4CC(CC(C4)C2)C3)CC1 | nt | nt | nt | 79* | nt | nt
O=C1CC(=O)N(Cc2ccco2)C(=O)N1 | nt | nt | nt | -9 | nt | nt
C=CCn1c(COc2ccccc2)nnc1SCC(=O)O | 21 | -3 | 3 | 62* | -10 | -9
Cc1ccc(S(=O)(=O)N2CCN(C(=O)C3COc4ccccc4O3)CC2)cc1C (stereo unspecified) | -11 | 32 | -32 | 79* | -10 | 6
CCCOC(=O)CSC1=C(C#N)C(c2ccccc2OC)C(C#N)C(=O)N1 (stereo unspecified) | -13 | -4 | 4 | nt | 83* | 92*
N/C(Cc1cccs1)=N\OC(=O)COc1ccc(Br)cc1 | 3 | 60* | -60 | nt | -16 | 13
COc1cc(NC(=O)Cn2ncc(Cl)c(Cl)c2=O)c(C)cc1[N+](=O)[O-] | nt | nt | nt | 83* | nt | nt
O=C(COc1cccnc1[N+](=O)[O-])NCc1cccs1 | nt | nt | nt | -78 | nt | nt
CCOC(=O)C1CCCN(Cc2cc(Br)ccc2OC)C1 (stereo unspecified) | nt | nt | nt | -15 | nt | nt
Cc1cc(C)cc(C(=O)Oc2coc(CSc3nnc(NC(=O)C4CC4)s3)cc2=O)c1 | nt | nt | nt | 61* | nt | nt
CN(C)C(=O)NCc1ccc(S(N)(=O)=O)cc1 | 87* | -7 | 7 | -5 | -4 | 24
Cc1nn(-c2cccc(Cl)c2)c2nc(-c3ccncc3)cc(C(=O)N3CCOCC3)c12 | nt | nt | nt | -1 | nt | nt
O=S1(=O)CCN(C(CCO)c2cccc(C(F)(F)F)c2)CC1 (stereo unspecified) | nt | nt | nt | 95* | nt | nt
SMILES | IL1B cytotox | IL1B NFkB pot | IL1B NFkB inh | E-sel TNF inh | TNFa cytotox | VCAM1 TNFa inh
O=C(CSc1ncnc2nc[nH]c12)Nc1ccccc1C(F)(F)F | 15 | -9 | 9 | 76* | -1 | -5
COc1cc(CNC2CCCC2)cc(OC)c1 | -13 | 1 | -1 | 5 | -58 | -3
O=C(O)CCN1C(=O)C2CCCCC2C1=O (stereo unspecified) | 9 | 7 | -8 | -13 | -3 | -8
Cn1c(=O)n(C)c2cc(NC(=O)CCl)ccc21 | -4 | 17 | -17 | -10 | -33 | 18
O=C(NCc1ccccc1)Oc1cccc(Cl)c1 | -62 | 42* | -42 | -31 | -5 | 14
Cc1ccc(-n2nc(C)c3cc(C(=O)O)sc32)cc1 | -138 | 15 | -15 | -8 | 0 | 1
COc1ccc(C)cc1-n1nnnc1SCC(=O)Nc1cccnc1Cl | nt | nt | nt | 78* | nt | nt
O=C(c1cccn2c(=O)c3cc(Br)ccc3nc12)N1CCN(c2ccccn2)CC1 | -26 | -10 | 10 | 19 | 16 | -7
COc1ccc(Br)cc1CN(C)CC(=O)Nc1cccc(S(N)(=O)=O)c1 | nt | nt | nt | 5 | nt | nt
COc1cccc(-c2nc(CS(=O)(=O)CC(=O)NCCCOC(C)C)c(C)o2)c1 | 95* | -12 | 12 | 3 | -31 | 8
CC(=O)c1c(C)oc2ccc(N(C(C)=O)S(=O)(=O)c3ccc(Cl)c([N+](=O)[O-])c3)cc12 | 1 | -8 | 8 | 7 | 8 | 88*
O=C1CCC(=O)N1CCc1c[nH]c2ccccc12 | -12 | -1 | 1 | -7 | -8 | 3
Cc1ccc(C(=O)CSc2nnc(COc3ccc(C#N)cc3)n2-c2ccccc2)cc1 | -12 | 2 | -2 | 4 | 8 | 96*
COc1ccccc1CNC(=O)c1c(-c2ccccc2)nn(-c2ccccc2)c1C | 0 | 6 | -6 | -10 | -38 | 0
O=C(OCC#CCSc1nnc(-c2ccc([N+](=O)[O-])cc2)o1)c1cccs1 | 6 | 12 | -12 | 7 | -1 | 4
CCOc1cc(NC(=O)c2ccco2)c(OCC)cc1NC(=O)Cc1cccc(OC)c1 | 7 | -3 | 3 | -12 | 17 | 15
COc1cccc(CNC(=O)C(C(=O)NCc2cccc(OC)c2)c2ncc(C(F)(F)F)cc2Cl)c1 | nt | nt | nt | 26 | nt | nt
O=C(NCc1ccco1)c1ccc2c(=O)n(-c3ccccc3)c(=S)[nH]c2c1 | -18 | -6 | 6 | nt | 10 | -11
Cc1cccc(CN2CCN(C(=O)CCc3nnc(C4CCCCC4)o3)CC2)c1 | nt | nt | nt | -5 | nt | nt
COc1ccc(-c2cc3ccccc3oc2=O)cc1NC(=O)c1ccc([N+](=O)[O-])o1 | 5 | -21 | 23 | 43 | nt | 74*
CCOC(=O)N1CCN(C(=S)Nc2cccc(C)c2)CC1 | -18 | 15 | -15 | 13 | 5 | -1
CN(c1ccc(C(=O)Nc2ccccc2C(=O)N2CCCC2)cc1)S(C)(=O)=O | 82* | 0 | 0 | -7 | nt | -22
O=[N+]([O-])c1cc2c(cc1/C=N/Nc1nc(Nc3ccccc3)nc(N3CCCCC3)n1)OCO2 | 5 | -4 | 4 | 57* | -6 | -4
CN(C)S(=O)(=O)c1cccc(C(=O)OCC(=O)Nc2ccccc2OC(F)F)c1 | -2 | -6 | 6 | -64 | -21 | -16
Cc1c(Br)c([N+](=O)[O-])nn1CC(=O)Nc1sc2c(c1C(=O)OC(C)C)CCCC2 | 19 | -12 | 12 | 64* | -4 | 10
CC(CCCC(C)(C)O)NC(=O)c1cc(COc2ccc3ncccc3c2)on1 (stereo unspecified) | nt | nt | nt | -57 | nt | nt
Cn1cc(Cl)c(C(=O)NC(=S)Nc2sc3c(c2C#N)CCCCC3)n1 | nt | nt | nt | 29 | nt | nt
